The source of these data is PubChem BioAssay (NCATS).

Inconclusive results are not listed. Unmarked numbers belong to inactive results. Calls of active or inactive are those of the source. The call rests on the fitted dose curve; in most records, active means well fitted curve in the direction sought with a large enough effect; inconclusive means small, poorly fitted or top-dose-only effect, or another doubt; inactive means no such curve, though single readings can be large; an effect the other way counts as inactive or inconclusive.
Potency means the concentration at half of the fitted maximal effect.

The first experiment is described as follows: qHTS of pediatric cancer cell lines to identify multiple opportunities for drug repurposing: Primary screen for SK-N-MC cells (AID 1347093).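 On activity change, negative = cytotoxic: plate controls were DMSO neutral control for no effect and bortezomib for full effect.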 Particulars: SK-N-MC viability, CellTiter-Glo luminescence, 48 h; series mostly up to 46 µM; activity change, negative = cytotoxic: at the top concentration. In a few lines: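 Metabolically active cells were quantified by ATP-dependent luminescence (CellTiter-Glo, 15 min at room temperature) following 48 h treatment. Cells had been plated at 500-1,000 per well and settled for 5 h beforehand.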
Take `C[C@@]12CCC[C@H]1[C@@H]1CC[C@H]3C[C@@H](O)CC[C@]3(C)[C@H]1CC2`: the “activity change, negative = cytotoxic” value was -13.1%.

For `CCOC(=O)OCC/C(SC(=O)OCC)=C(\C)N(C=O)Cc1cnc(C)nc1N`, the “activity change, negative = cytotoxic” value was -19.9%.

Take `CO/N=C(\C(=O)O)c1csc(NC(=O)CCl)n1`: the “activity change, negative = cytotoxic” value was 11.9%.

In the case of `Nc1ncnc2nc[nH]c12`, the “activity change, negative = cytotoxic” value is 24.5%.

As for `O=C(CCCl)NCc1ccccc1`, the “activity change, negative = cytotoxic” value is -4.22%.

With `Cc1nc(C2CCCCC2)c(-c2ccc(S(N)(=O)=O)c(F)c2)o1`, the “activity change, negative = cytotoxic” value is -18.8%.

As for `CC1(C)O[C@@H]2C[C@H]3[C@@H]4CCC5=CC(=O)C=C[C@]5(C)[C@@]4(F)[C@@H](O)C[C@]3(C)[C@]2(C(=O)CO)O1`, the “activity change, negative = cytotoxic” value was -24.4%.

Consider `CC(C)(C)CC(=O)OCC(=O)[C@@]1(O)CC[C@H]2[C@@H]3CCC4=CC(=O)C=C[C@]4(C)[C@H]3[C@@H](O)C[C@@]21C`, for which the “activity change, negative = cytotoxic” value was -5.46%.

For `O=C1Nc2cc(Cl)ccc2Oc2ccccc21`, the “activity change, negative = cytotoxic” value is -13.1%.

On to `CC(COc1ccccc1)NN` (stereo unspecified), for which the “activity change, negative = cytotoxic” value is -8.1%.

As to `CC(C)=CCC/C(C)=C/CC/C(C)=C/C(=O)OCC(=O)[C@@]1(O)CC[C@H]2[C@@H]3CCC4=CC(=O)C=C[C@]4(C)[C@H]3[C@@H](O)C[C@@]21C`, the “activity change, negative = cytotoxic” value was -10.8%.

On to `CCc1cc(S(=O)(=O)O)c2cc(C(C)C)cccc1-2`, for which the “activity change, negative = cytotoxic” value is -9.24%.

In the case of `Oc1ccc(CCNCCCCCCNCCc2ccccc2)cc1O`, the Potency is 23.7 µM (active).

In the case of `CC1c2ccccc2CN1NC(=O)c1ccc(Cl)c(S(N)(=O)=O)c1` (stereo unspecified), the “activity change, negative = cytotoxic” value is -4.07%.

In the case of `O=C(O)c1[nH]n(-c2ccc(S(=O)(=O)O)cc2)c(=O)c1N=Nc1ccc(S(=O)(=O)O)cc1`, the “activity change, negative = cytotoxic” value was -7.08%.

Regarding `CC(CC(C#N)(c1ccccc1)C(C)C)N(C)C` (stereo unspecified), the “activity change, negative = cytotoxic” value was -22.8%.

On to `CN(CC1(C)CCCO1)S(=O)(=O)c1ccc(Cl)c(S(N)(=O)=O)c1` (stereo unspecified), for which the “activity change, negative = cytotoxic” value was -9.44%.

Turning to `C[C@H]1C[C@H]2[C@@H]3CCC4=CC(=O)C=C[C@]4(C)[C@H]3C(=O)C[C@]2(C)[C@@]1(O)C(=O)CO`, the “activity change, negative = cytotoxic” value was -1.37%.

Regarding `CC(=O)c1cc2ccccc2s1`, the “activity change, negative = cytotoxic” value was 18.1%.

Take `O=c1[nH]c(=O)n([C@H]2O[C@H](CO)[C@@H](O)[C@@H]2O)cc1/C=C\Br`: the “activity change, negative = cytotoxic” value is -0.285%.

Consider `O=C(c1ccco1)N1CCNCC1`, for which the “activity change, negative = cytotoxic” value was -21.9%.

For `CCOC(=O)NNc1ccc(N(CC)CC(C)O)nn1` (stereo unspecified), the “activity change, negative = cytotoxic” value is -18.2%.

Regarding `CCCCCCCCCCCC[N+](C)(C)Cc1ccccc1`, the Potency is 2.66 µM (active).

Take `CC1CC(=O)NN=C1c1ccc(NCC(C)(C)NCC(O)COc2cc(Cl)ccc2C#N)cc1` (stereo unspecified): the “activity change, negative = cytotoxic” value is 18.6%.

`Clc1ccc2c(c1)Nc1ccccc1S2`: the “activity change, negative = cytotoxic” value is -3.53%.

Take `CCC1(c2cnc[nH]2)Cc2ccccc2C1`: the “activity change, negative = cytotoxic” value is -78.5%.

With `O=[N+]([O-])c1cncn1CCN1CCOCC1`, the “activity change, negative = cytotoxic” value was 51.8%.

On to `CCCc1c2oc(C(=O)O)cc(=O)c2cc2c(=O)cc(C(=O)O)n(CC)c12`, for which the “activity change, negative = cytotoxic” value was -19.5%.

`CCO[C@H](Cc1ccc(OCCc2ccc(OS(C)(=O)=O)cc2)cc1)C(=O)O`: the “activity change, negative = cytotoxic” value is 3.2%.

For the compound `COc1cc(OC)nc(O[C@H](C(=O)O)C(OC)(c2ccccc2)c2ccccc2)n1`, the “activity change, negative = cytotoxic” value is 1.07%.

Turning to `CC1CCCCN1CCCOC(=O)c1ccc(OC2CCCCC2)cc1` (stereo unspecified), the “activity change, negative = cytotoxic” value was -16.8%.

As to `CN(C)CCCOC1(Cc2ccccc2)CCCCCC1`, the “activity change, negative = cytotoxic” value is -4.8%.

For the compound `CCCCC(O)/C=C(C)/C=C/C=C/C(=O)N1CCCC1=O` (stereo unspecified), the “activity change, negative = cytotoxic” value is -17.7%.

`NS(=O)(=O)c1cc2c(cc1Cl)CN(C1CCCCC1)C2=O`: the “activity change, negative = cytotoxic” value was -2.52%.

Consider `O=C1[C@@H]2[C@H]3CC[C@H](C3)[C@@H]2C(=O)N1CCCCN1CCN(c2ncccn2)CC1`, for which the “activity change, negative = cytotoxic” value is 24.1%.

For `CO[C@@]1(NC(=O)CSC[C@@H](N)C(=O)O)C(=O)N2C(C(=O)O)=C(CSc3nnnn3C)CS[C@@H]21`, the “activity change, negative = cytotoxic” value was -27.3%.

As to `C/C(=N/NC(=O)c1ccncc1)C(=O)O`, the “activity change, negative = cytotoxic” value was 5.65%.

`CCCCCCCCCCCCCCCCCCN(C)C`: the “activity change, negative = cytotoxic” value is -24.6%.

The next experiment in a line: qHTS of pediatric cancer cell lines to identify multiple opportunities for drug repurposing: Primary screen for BT-37 cells (AID 1347094).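 On activity change, negative = cytotoxic: plate controls were DMSO for no effect and bortezomib for full effect.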 Particulars: BT-37 viability, CellTiter-Glo luminescence, 48 h; series mostly up to 57.3 µM; activity change, negative = cytotoxic: at the top concentration. In a few lines:
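Phenotypic viability qHTS, 48 h compound exposure, CellTiter-Glo luminescence read-out; multi-concentration dosing so that potency and efficacy derive directly from the primary screen's curves.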
(Quantitative high-throughput screening tests each substance at several concentrations.)
Regarding `C[C@@]12CCC[C@H]1[C@@H]1CC[C@H]3C[C@@H](O)CC[C@]3(C)[C@H]1CC2`, the “activity change, negative = cytotoxic” value was 3.02%.

`CCOC(=O)OCC/C(SC(=O)OCC)=C(\C)N(C=O)Cc1cnc(C)nc1N`: the “activity change, negative = cytotoxic” value was 4.27%.

On to `CO/N=C(\C(=O)O)c1csc(NC(=O)CCl)n1`, for which the “activity change, negative = cytotoxic” value was 14.8%.

Take `Nc1ncnc2nc[nH]c12`: the “activity change, negative = cytotoxic” value is 36.7%.

Turning to `O=C(CCCl)NCc1ccccc1`, the “activity change, negative = cytotoxic” value was 4.54%.

As for `Cc1nc(C2CCCCC2)c(-c2ccc(S(N)(=O)=O)c(F)c2)o1`, the “activity change, negative = cytotoxic” value is 1.58%.

With `CC1(C)O[C@@H]2C[C@H]3[C@@H]4CCC5=CC(=O)C=C[C@]5(C)[C@@]4(F)[C@@H](O)C[C@]3(C)[C@]2(C(=O)CO)O1`, the “activity change, negative = cytotoxic” value was 11%.

With `CC(C)(C)CC(=O)OCC(=O)[C@@]1(O)CC[C@H]2[C@@H]3CCC4=CC(=O)C=C[C@]4(C)[C@H]3[C@@H](O)C[C@@]21C`, the “activity change, negative = cytotoxic” value was -3.6%.

In the case of `O=C1Nc2cc(Cl)ccc2Oc2ccccc21`, the “activity change, negative = cytotoxic” value was -19.7%.

On to `CC(COc1ccccc1)NN` (stereo unspecified), for which the “activity change, negative = cytotoxic” value is 7.66%.

For the compound `CC(C)=CCC/C(C)=C/CC/C(C)=C/C(=O)OCC(=O)[C@@]1(O)CC[C@H]2[C@@H]3CCC4=CC(=O)C=C[C@]4(C)[C@H]3[C@@H](O)C[C@@]21C`, the “activity change, negative = cytotoxic” value is -16.7%.

On to `CCc1cc(S(=O)(=O)O)c2cc(C(C)C)cccc1-2`, for which the “activity change, negative = cytotoxic” value is -1.87%.

`Oc1ccc(CCNCCCCCCNCCc2ccccc2)cc1O`: the “activity change, negative = cytotoxic” value is -8.74%.

In the case of `CC1c2ccccc2CN1NC(=O)c1ccc(Cl)c(S(N)(=O)=O)c1` (stereo unspecified), the “activity change, negative = cytotoxic” value is 5.59%.

In the case of `O=C(O)c1[nH]n(-c2ccc(S(=O)(=O)O)cc2)c(=O)c1N=Nc1ccc(S(=O)(=O)O)cc1`, the “activity change, negative = cytotoxic” value is 1.37%.

With `CC(CC(C#N)(c1ccccc1)C(C)C)N(C)C` (stereo unspecified), the “activity change, negative = cytotoxic” value was 7.73%.

With `CN(CC1(C)CCCO1)S(=O)(=O)c1ccc(Cl)c(S(N)(=O)=O)c1` (stereo unspecified), the “activity change, negative = cytotoxic” value was 11.3%.

`C[C@H]1C[C@H]2[C@@H]3CCC4=CC(=O)C=C[C@]4(C)[C@H]3C(=O)C[C@]2(C)[C@@]1(O)C(=O)CO`: the “activity change, negative = cytotoxic” value was 1.02%.

As to `CC(=O)c1cc2ccccc2s1`, the “activity change, negative = cytotoxic” value is 12.4%.

Take `O=c1[nH]c(=O)n([C@H]2O[C@H](CO)[C@@H](O)[C@@H]2O)cc1/C=C\Br`: the “activity change, negative = cytotoxic” value was 8.58%.

For `O=C(c1ccco1)N1CCNCC1`, the “activity change, negative = cytotoxic” value is -0.557%.

As to `CCOC(=O)NNc1ccc(N(CC)CC(C)O)nn1` (stereo unspecified), the “activity change, negative = cytotoxic” value is 7.51%.

For `CCCCCCCCCCCC[N+](C)(C)Cc1ccccc1`, the Potency was 15.5 µM (active).

In the case of `CC1CC(=O)NN=C1c1ccc(NCC(C)(C)NCC(O)COc2cc(Cl)ccc2C#N)cc1` (stereo unspecified), the “activity change, negative = cytotoxic” value is 0.938%.

Consider `Clc1ccc2c(c1)Nc1ccccc1S2`, for which the “activity change, negative = cytotoxic” value is -0.753%.

For the compound `CCC1(c2cnc[nH]2)Cc2ccccc2C1`, the “activity change, negative = cytotoxic” value was -28.2%.

Turning to `O=[N+]([O-])c1cncn1CCN1CCOCC1`, the “activity change, negative = cytotoxic” value was 15.6%.

On to `CCCc1c2oc(C(=O)O)cc(=O)c2cc2c(=O)cc(C(=O)O)n(CC)c12`, for which the “activity change, negative = cytotoxic” value was 4.79%.

Regarding `CCO[C@H](Cc1ccc(OCCc2ccc(OS(C)(=O)=O)cc2)cc1)C(=O)O`, the “activity change, negative = cytotoxic” value was 4.97%.

With `COc1cc(OC)nc(O[C@H](C(=O)O)C(OC)(c2ccccc2)c2ccccc2)n1`, the “activity change, negative = cytotoxic” value was -36.3%.

In the case of `CC1CCCCN1CCCOC(=O)c1ccc(OC2CCCCC2)cc1` (stereo unspecified), the “activity change, negative = cytotoxic” value is -16.5%.

Take `CN(C)CCCOC1(Cc2ccccc2)CCCCCC1`: the “activity change, negative = cytotoxic” value is 6.42%.

As to `CCCCC(O)/C=C(C)/C=C/C=C/C(=O)N1CCCC1=O` (stereo unspecified), the “activity change, negative = cytotoxic” value is 9.68%.

On to `NS(=O)(=O)c1cc2c(cc1Cl)CN(C1CCCCC1)C2=O`, for which the “activity change, negative = cytotoxic” value was 8.93%.

With `O=C1[C@@H]2[C@H]3CC[C@H](C3)[C@@H]2C(=O)N1CCCCN1CCN(c2ncccn2)CC1`, the “activity change, negative = cytotoxic” value was -5.97%.

Consider `CO[C@@]1(NC(=O)CSC[C@@H](N)C(=O)O)C(=O)N2C(C(=O)O)=C(CSc3nnnn3C)CS[C@@H]21`, for which the “activity change, negative = cytotoxic” value is 7.28%.

Consider `C/C(=N/NC(=O)c1ccncc1)C(=O)O`, for which the “activity change, negative = cytotoxic” value was 6.89%.

Turning to `CCCCCCCCCCCCCCCCCCN(C)C`, the “activity change, negative = cytotoxic” value is 3.1%.
